Bioassay records from PubChem.
IL1B secr inh = qHTS for Inhibitors of Inflammasome Signaling: IL-1-beta AlphaLISA Primary Screen; THP-1 LPS/ATP IL-1B secretion, AlphaLISA, 16 h; stronger effect = lower value; activity change, % at 57.5 µM; 360,000 tested, 4.7% active; AID 743279, 2014; in the data active = activity change below about -50%; inconclusive = mostly about -30% to -49%
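THP-1 cells pretreated 1 hr with compounds (up to 57.5 uM final), then stimulated with LPS (250 ng/mL final) plus ATP (1.25 mM final); secreted IL-1B measured by AlphaLISA after 16 hr, decreased signal indicating inhibition.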
TDP1 cell noCPT = qHTS for Inhibitors of human tyrosyl-DNA phosphodiesterase 1 (TDP1): qHTS in cells in absence of CPT. DT40 Tdp1-/- hTDP1 cells, no CPT, ATP luminescence, 48 h. Potency, µM (highest dose often 46.2 µM), for inactives: at the highest dose activity change, negative = growth inhibition, usual class: inhibitors. 420,000 tested, 15% active. AID 686978, 2013; also: potency is read from the fitted curve at half-maximal effect; nearly all actives have a fitted effect of over 55% in size
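Luminescent ATP content (CellTiter-Glo) served as the growth readout. Knockout chicken DT40 cells expressing human TDP1 were exposed to compounds without camptothecin for a minimum 48 hr at 37 °C.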
HT1080-NT tox = qHTS for induction of synthetic lethality in tumor cells producing 2HG: qHTS for the HT-1080-NT fibrosarcoma cell line; HT-1080-NT fibrosarcoma viability, CellTiter-Glo ATP luminescence, 48 h; Potency, µM (doses to about 46.1 µM), without a hit: at the highest dose activity, negative = less viability, usual class: cytotoxic; 360,000 tested, 1.6% active; AID 686970, 2013;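 also: NT is the 2HG producing partner of a matched IDH1 knockdown line; potency is read from the fitted curve at half-maximal effect; 0% = DMSO-treated cells and -100% = media-only wells without cells; nearly all actives have a fitted effect of over 55% in size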
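HT-1080-NT fibrosarcoma cells (2HG-overproducing), 750 cells/well in RPMI with 5% FBS, dosed after 2 h and incubated 48 h at 37C. CellTiter-Glo luminescence normalized to DMSO and no-cell wells; concentration-response curves fitted and classed.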
DT40 TDP1 CPT = qHTS for Inhibitors of human tyrosyl-DNA phosphodiesterase 1 (TDP1): qHTS in cells in presence of CPT; chicken DT40 Tdp1-/-;hTDP1 cells + 20 nM CPT, ATP luminescence, 48 h; Potency, µM (titrated, usually from 46.2 µM), for inactives: at the top dose activity change, negative = growth inhibition, actives largely listed as inhibitors; 420,000 tested, 12% active; also: potency is read from the fitted curve at half-maximal effect; nearly all actives have a fitted effect of over 55% in size
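Chicken DT40 Tdp1-/- cells complemented with human TDP1, 400 cells/well, exposed to compounds plus 20 nM camptothecin for at least 48 h at 37 C; viability read as ATP content by CellTiter-Glo luminescence.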
HT1080 IDH1KD tx = qHTS for induction of synthetic lethality in tumor cells producing 2HG: qHTS for the HT-1080-IDH1KD cell line; HT-1080 IDH1 knockdown viability, ATP luminescence, 48 h; Potency, µM (series often up to 46.1 µM), inactives show at the top dose activity, negative = toxicity, actives largely listed as cytotoxic; 360,000 tested, 2% active;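 also: potency is read from the fitted curve at half-maximal effect; 0% = DMSO wells and -100% = cell-free medium wells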
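Luminescent ATP read-out (CellTiter-Glo, 10 min at room temperature) after 48 h compound exposure at 37 °C gave viability of IDH1-knockdown HT-1080 cells. Activity was normalised to DMSO and cell-free wells, then fitted as concentration-response curves.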
Active calls of the source: *; ? = inconclusive; . = not tested or not shown; [ ] = remark or other dose. Rows were chosen to be rich in hits. Some 19% of all compounds tested hit in one or more screens of this group. Unless noted, calls follow the shape of the dose curve; as a rule, active = well fitted curve in the direction sought with a large enough effect; inconclusive = small, poorly fitted or top-dose-only effect, or another doubt; inactive = no such curve, though single readings can be large; an effect the other way counts as inactive or inconclusive. Unless noted, % is scaled to controls: 0 for no effect and ±100 for the full control effect.

SMILES | IL1B secr inh | TDP1 cell noCPT | HT1080-NT tox | DT40 TDP1 CPT | HT1080 IDH1KD tx
CCOc1ccc(/C=C2\SC(=S)NC2=O)cc1OC | 11 | ? | -23% | ? | -19%
Cc1onc(-c2ccccc2)c1C(=O)N/N=C/c1ccco1 | 14 | 0% | -7% | -29% | 2%
CCc1nnc(NC(=O)CSc2nnc(Cc3ccc(OC)cc3)o2)s1 | 4 | -6% | -12% | -4% | -21%
CC(=O)c1ccc(N2C(=O)N(CC(=O)c3ccc(F)cc3)c3ccccc3S2(=O)=O)cc1 | . | ? | . | -23% | .
Cc1cccc2cc(CN(Cc3cccs3)C(=S)NCC3CCCO3)c(=O)[nH]c12 (configuration not stated) | -12 | ? | -1% | ? | -17%
CSc1ncc(C(=O)Nc2ccc(Br)cn2)c(C)n1 | 46 | ? | -21% | 16µM* | -26%
O=C1CC(NS(=O)(=O)c2cc(F)ccc2F)CN1c1cccc(F)c1 (configuration not stated) | 24 | 5% | 2% | 13% | 1%
COCc1cc(C)nc(OCC(=O)N/N=C/c2ccc(-c3cc([N+](=O)[O-])ccc3C)o2)c1C#N | -26 | ? | 1% | ? | -28%
COCCn1c(C)cc(O)c(C(c2ccccc2)N2CCN(CCO)CC2)c1=O (configuration not stated) | . | -7% | . | -2% | .
COc1ccc(CNC(=O)Cc2csc(NC(=O)Nc3ccccc3OC)n2)cc1 | ? | 15µM* | -3% | ? | -15%
CC(=O)N1CCc2c(sc(NC(=O)C3CC3)c2-c2nc3ccccc3s2)C1 | -84* | 15µM* | ? | 16µM* | ?
O=C(COc1ccccc1Cl)Nc1ccc(N2CCCC2)cc1 | -12 | -10% | 12% | -5% | -3%
CCn1cc(/C=C(\NC(=O)c2ccccc2F)C(=O)N2CCCC2)c2ccccc21 | -26 | ? | -1% | ? | -2%
Cc1nnc(N2CCC(C(=O)N3CCCCCC3)CC2)c2nn(-c3ccc(Cl)cc3)c(C)c12 | -26 | ? | -14% | 18µM* | 0%
CCC1CCC2(CC1)NNC(=S)NN2 | 12 | 18µM* | -7% | ? | -6%
Cn1c(=O)n(C)c2cc(N3CCOCC3)c(NS(=O)(=O)c3ccc(C(C)(C)C)cc3)cc21 | . | 4.1µM* | . | 7.3µM* | .
CCN(CC)CCNCc1cc(Br)ccc1OCC(=O)NCc1ccccc1 | -12 | 1% | -16% | -2% | -10%
C/C(=N/Nc1nc(C)cc(-c2ccccc2)n1)c1ccco1 | -11 | ? | -6% | 21µM* | ?
Cc1nc2ccccc2c(=O)n1/N=C/c1ccccn1 | -8 | -23% | 12% | 1% | 6%
COc1cccc(Nc2c3c(nc4nncn24)CCC3)c1 | . | -28% | . | -21% | .
COc1ccc(CCNc2ccc(C(CC(N)=O)NC(=O)c3cc(OC)ccc3OC)cc2[N+](=O)[O-])cc1 (configuration not stated) | -19 | ? | -2% | 26µM* | -1%
Cc1ccc(-c2nc(CS(=O)CC(=O)NCc3ccc4c(c3)OCO4)c(C)o2)cc1 (configuration not stated) | -12 | 16µM* | -1% | ? | -5%
COc1cccc(CNC(=O)Cn2c(=O)cc(C)c3c(C)nn(C)c32)c1OC | . | 18µM* | . | 23µM* | .
COc1cc(NC(=O)Nc2cccc(-c3noc(C)n3)c2)cc(OC)c1OC | . | 23µM* | . | ? | .
C[C@H](CO)N1C[C@H](C)[C@@H](CN(C)C(=O)Nc2ccccc2)Oc2c(NC(=O)Nc3ccc4c(c3)OCO4)cccc2C1=O | 1 | ? | 0% | 13µM* | 10%
SMILES | IL1B secr inh | TDP1 cell noCPT | HT1080-NT tox | DT40 TDP1 CPT | HT1080 IDH1KD tx
NS(=O)(=O)c1ccc(NC(=S)N2CCC(Cc3ccccc3)CC2)cc1 | -62* | ? | -10% | 11% | -1%
CCN(c1ccccc1)c1ncnc2c1cnn2-c1ccc(C)cc1C | . | 9.2µM* | . | 9.2µM* | .
CCC(C)(C)NC(=O)C(c1ccc(OC)cc1)N(C(=O)CCC(=O)Nc1cc(C)on1)C(C)(C)C (configuration not stated) | 21 | -20% | -15% | 5% | -15%
CCOc1cc(CNCCO)cc(Br)c1OCc1cccs1 | -60* | 18µM* | ? | 15µM* | 11µM*
N#Cc1ccsc1NC(=O)CN1CCN(Cc2ccccc2)CC1 | 8 | -20% | -1% | -3% | -1%
COc1cccc(OCCCn2cc(/C=C3/C(=N)N4C=C(C)SC4=NC3=O)c3ccccc32)c1 | 8 | 6.5µM* | ? | 8.2µM* | ?
Cc1noc(C)c1S(=O)(=O)N(CC(=O)Nc1ccc(C(F)(F)F)cc1)c1ccc(C(C)C)cc1 | . | 23µM* | . | 16µM* | .
CCOCCCNC(=O)c1cn(C)c2ccc(S(=O)(=O)N3CCCC3)cc2c1=O | 1 | 13% | 19% | -9% | 3%
CC(C)C1C(=O)N(Cc2cn(CCC3OCCCO3)nn2)CCS(=O)(=O)N1Cc1ccc(-c2cccc(N(C)C)c2)cc1 (configuration not stated) | 7 | -3% | 1% | 5% | 1%
COC(=O)C1CCN(C(=O)c2oc3c(Cl)cc(C)cc3c2C)CC1 | -3 | 21µM* | 17% | ? | 1%
CC(C)c1ccc(NS(=O)(=O)c2ccc3c(c2)oc(=O)n3C)cc1 | 16 | ? | -4% | 18µM* | 1%
CCN(CC)c1ccc(NC(=O)c2cc3ccccc3o2)c(C)c1 | -4 | ? | 6% | ? | 17%
COc1ccc(Cc2c(-c3ccco3)nc3ccc(Br)cn23)c(C)c1 | -23 | ? | ? | 21µM* | 21µM*
Cc1ccc(-c2csc3nc(SCC(=O)N(C)C)n(Cc4ccccc4)c(=O)c23)cc1 | -22 | 13µM* | -22% | 12µM* | -29%
O=C(NCc1cc(C(F)(F)F)ccc1Cl)c1cccc2c1C(=O)c1ccc(N3CCCCC3)cc1S2(=O)=O | 59 | ? | -19% | ? | 0%
Nc1[nH]c(C(=O)c2ccccc2)c(-c2ccccc2C(F)(F)F)c1C(=O)NCc1cccc2ccccc12 | 0 | -21% | 22% | -19% | 6%
COC(=O)c1cccc(NC(=O)c2ccc(OC)c(Cl)c2)c1 | -72* | ? | 6% | 3% | ?
